A549 tox-1: Nrf2 qHTS screen for inhibitors: counterscreen for cytotoxicity; A549 ARE-Fluc cells, CellTiter-Fluor viability, 18-24 h; Potency, µM (highest dose often 46 µM), hits mostly inhibitors; 390,000 compounds, 0.16% hits
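A549 ARE-Fluc cells in 5% FBS OPTI-MEM, 5000 cells/well, rested 2 h then exposed to compounds in concentration-response for 18-24 h at 37 °C. Viability by CellTiter-Fluor fluorescence (Ex 405/Em 525) after 30 min; luciferase luminescence (BugLite, 15 min, RT) read afterwards.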
TGFb inhibitor: qHTS for Inhibitors of TGF-b; HepG2 CAGA-GFP TGF-b/SMAD3 reporter, GFP fluorescence, 18 h; TGF-beta stimulated, 500 pg/mL final; Potency, µM (doses to about 46.1 µM), hits mostly inhibitors; 410,000 compounds, 1.2% hits; AID 588855, 2011; note: nearly all actives have a fitted effect of over 65% in size
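First, reporter cells (HEPG2 CAGA-GFP) rested 2 h at 37 degrees C. Next, compounds were pinned in and TGF-beta added to 500 pg/mL final. After 18 h, GFP was imaged per cell and summed per well.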
Nrf2 activator: qHTS of Nrf2 Activators; AID 624171, 2012; AREc32 ARE-luciferase reporter (MCF7-derived line), luminescence, 24 h; Potency, µM (titrated, usually from 46.1 µM), hits mostly activators; 410,000 compounds, 0.31% hits; note: nearly all actives have a fitted effect of over 65% in size
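Quantitative high-throughput format: AREc32 reporter cells, 1000 per well, received compound by pin transfer and were incubated 24 hr at 37 deg C, 5% CO2, before Steady-Glo luminescence detection.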
Nrf2 block: Nrf2 qHTS screen for inhibitors; A549 ARE-Fluc reporter, luciferase luminescence, 18-24 h; Potency, µM (titrated, usually from 46 µM), usual class: inhibitors; 360,000 compounds, 2.1% hits; AID 504444, 2011; note: nearly all actives have a fitted effect of over 60% in size
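A549 ARE_Fluc cells, 5000/well, 5% FBS OPTI-MEM; compounds in dose-response, 18-24 h at 37 °C/5% CO2; CellTiter-Fluor viability read (Ex 405/Em 525), then BugLite luciferase luminescence = Nrf2 activity.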
HepG2 tox: qHTS for Inhibitors of TGF-b: Cytotox Counterscreen; Potency, µM (series often up to 46.1 µM), hits mostly cytotoxic; HepG2 CAGA-GFP viability, ATP luminescence, 18 h; 410,000 compounds, 0.76% hits
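CellTiter-Glo luminescence gave cytotoxicity after 18 hours at 37 degrees C. The cells were HepG2 CAGA-GFP in 1% FBS DMEM, stimulated with 500 pg/mL TGF-beta after compound addition. %Activity was normalised to no-cell wells (complete cell-killing) and DMSO (no toxicity), and curves were fitted and classified.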
FLuc counter 3: Nrf2 qHTS screen for inhibitors: Purified Fluc Biochemical Counterscreen for Hit Validation; shares compounds with Nrf2 block; purified firefly luciferase, luminescence inhibition; Potency, µM (doses to about 57.5 µM), actives largely listed as inhibitors; 1,400 compounds, 4% hits; AID 720522, 2013; note: nearly all actives have a fitted effect of over 65% in size
Target sequence (P08659 whole entry, looked up): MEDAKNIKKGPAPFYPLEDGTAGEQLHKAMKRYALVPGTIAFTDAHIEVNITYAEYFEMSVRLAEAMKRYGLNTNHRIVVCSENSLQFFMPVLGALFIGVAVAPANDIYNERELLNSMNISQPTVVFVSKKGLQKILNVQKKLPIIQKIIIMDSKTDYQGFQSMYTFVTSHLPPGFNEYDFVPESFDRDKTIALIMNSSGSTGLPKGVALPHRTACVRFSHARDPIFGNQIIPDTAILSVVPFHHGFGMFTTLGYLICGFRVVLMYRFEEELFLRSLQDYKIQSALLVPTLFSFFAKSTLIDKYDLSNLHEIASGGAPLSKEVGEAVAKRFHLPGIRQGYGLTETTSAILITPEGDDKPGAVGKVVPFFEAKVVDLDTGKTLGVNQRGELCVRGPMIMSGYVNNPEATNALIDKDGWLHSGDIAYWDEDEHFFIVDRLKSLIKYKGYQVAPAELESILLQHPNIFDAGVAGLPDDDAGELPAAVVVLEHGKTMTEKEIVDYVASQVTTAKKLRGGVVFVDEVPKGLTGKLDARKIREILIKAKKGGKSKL
A549 tox-2: Nrf2 qHTS screen for inhibitors: A549 ARE-Fluc Cytotoxicity Counterscreen for Hit Validation. Potency, µM (series often up to 46.1 µM), actives largely listed as inhibitors. A549 ARE-Fluc cells, cytotoxicity counterscreen. 1,400 compounds, 2% hits. shares compounds with Nrf2 block;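 note: cells exposed to compounds for 18 to 24 hours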
ARE-Fluc inh: Nrf2 qHTS screen for inhibitors: Nrf2 A549 ARE-Fluc Confirmation Assay for Hit Validation; shares compounds with Nrf2 block; AID 720524, 2013; Potency, µM (top dose mostly 46.1 µM), most hits filed as inhibitors; 1,400 compounds, 74% hits; A549 ARE-firefly luciferase reporter, luminescence; note: nearly all actives have a fitted effect of over 65% in size
Each line names hits and unclear results; the compound was inactive in the other large screens (follow-up assays come after a bar, where shown). Rows were chosen to be rich in hits. Some 3.6% of all compounds tested hit in one or more screens of this group. Calls come from the whole dose curve; as a rule, active = well fitted curve in the direction sought with a large enough effect; inconclusive = small, poorly fitted or top-dose-only effect, or another doubt; inactive = no such curve, though single readings can be large; an effect the other way counts as inactive or inconclusive.

Cc1cc(Cl)c(S(=O)(=O)NC2CCCC2)cc1OCC(=O)NC1CCCCC1	Nrf2 block 6.5µM | FLuc counter 3 inactive | A549 tox-2 inactive | ARE-Fluc inh 7.3µM
CCN(Cc1ccccc1)S(=O)(=O)c1ccc(C(=O)N2CCN(c3nc4ccccc4s3)CC2)cc1	Nrf2 block 1.8µM | FLuc counter 3 inactive | A549 tox-2 inactive | ARE-Fluc inh 7.3µM
Cc1ccc(S(=O)(=O)/N=C2\C=C(NS(=O)(=O)c3ccccc3)C(=O)c3ccccc32)c(C)c1	none
CC1CN(S(=O)(=O)c2cc(C(=O)NCCC3=CCCCC3)ccc2Cl)CC(C)O1 (centres undefined)	Nrf2 block 8.2µM | FLuc counter 3 inconclusive | A549 tox-2 inactive | ARE-Fluc inh 5.8µM
C[C@H]1CCC/C=C/[C@@H]2C[C@H](O)C[C@H]2[C@H](O)[C@H](S(=O)c2ccc(O)cc2)CC(=O)O1 (some centres undefined)	A549 tox-1 inconclusive, TGFb inhibitor 0.13µM, Nrf2 block 0.26µM | FLuc counter 3 inactive | A549 tox-2 inconclusive | ARE-Fluc inh 0.52µM
COc1cccc2sc3ccc(NCc4ccc5c(c4)OCO5)cc3c(=O)c12	none
Cc1cc(F)ccc1S(=O)(=O)Nc1ccccc1C(=O)Nc1ccccc1-c1nc2ccccc2[nH]1	A549 tox-1 23µM, TGFb inhibitor inconclusive, Nrf2 block 4.1µM, HepG2 tox 7.9µM | FLuc counter 3 inactive | A549 tox-2 inconclusive | ARE-Fluc inh 16µM
O=C(Nc1ccc(Oc2ccccc2)cc1)c1cnc2n(c1=O)CCS2	Nrf2 block inconclusive | FLuc counter 3 inactive | A549 tox-2 inactive | ARE-Fluc inh 2.3µM
CCOc1cc(CNc2ccc(C(=O)O)cc2)ccc1OCc1ccccc1	Nrf2 block inconclusive
Cc1cc(Cl)c(S(=O)(=O)N2CCSCC2)cc1OCC(=O)NC1CCCCC1	A549 tox-1 inconclusive, TGFb inhibitor inconclusive, Nrf2 block 6.5µM | FLuc counter 3 inactive | A549 tox-2 inactive | ARE-Fluc inh 4.6µM
COC(=O)c1c(C)oc2ccc(N(C(=O)Oc3ccccc3)S(=O)(=O)c3ccc(C(C)(C)C)cc3)cc12	Nrf2 block 2.3µM | FLuc counter 3 inactive | A549 tox-2 inactive | ARE-Fluc inh 5.2µM
CC(C)C[C@H]1CNC(=S)N1CC1CCCN1C[C@H](Cc1ccc(O)cc1)N1C[C@H](Cc2ccccc2)N(CC2CCCCCC2)C1=S (some centres undefined)	TGFb inhibitor inconclusive
Cc1nnc(SC(C)C(=O)Nc2ccc(Cl)cn2)n1Cc1ccccc1 (centres undefined)	A549 tox-1 inconclusive, Nrf2 block 9.2µM | FLuc counter 3 inactive | A549 tox-2 inactive | ARE-Fluc inh inconclusive
Cc1ccc(NC(=S)N(CCCN2CCCC2)Cc2cccn2Cc2ccc(Cl)cc2)cc1Cl	A549 tox-1 inconclusive, Nrf2 block inconclusive
CCC(c1nnnn1Cc1ccccc1)N(Cc1ccccc1)Cc1cc2cc(C)ccc2[nH]c1=O (centres undefined)	A549 tox-1 inconclusive, TGFb inhibitor inconclusive, Nrf2 block 4.1µM (no result: Nrf2 activator) | FLuc counter 3 inactive | A549 tox-2 inactive | ARE-Fluc inh inconclusive
O=C(NCc1cccs1)c1nc2c(nnn2Cc2ccccc2Cl)c(=O)[nH]1	A549 tox-1 inconclusive, TGFb inhibitor inconclusive, Nrf2 block 5.8µM | FLuc counter 3 inconclusive | A549 tox-2 inconclusive | ARE-Fluc inh 2.1µM
Cc1ccc(NC(=O)CSc2ncccc2C(=O)Oc2cccc([N+](=O)[O-])c2)cc1Cl	Nrf2 block inconclusive
COc1nnc(-c2ccc(N3CCOCC3)c(NC(=O)C3CCCCC3)c2)c2ccccc12	none
Cc1cc2oc(=O)cc(CSc3nnc(-c4cccs4)o3)c2cc1C(C)C	A549 tox-1 inconclusive, Nrf2 block 8.2µM | FLuc counter 3 inactive | A549 tox-2 inactive | ARE-Fluc inh inconclusive
N=c1nc(-c2ccccc2)n(-c2ccccc2)s1	none (no result: Nrf2 activator)
O=C(Nc1ccc(S(=O)(=O)NCc2cccnc2)cc1)c1ccccc1Cl	Nrf2 block inconclusive
CC(=O)Nc1ccc2nc(-c3ccncc3)[nH]c2c1	none

High-throughput results as filed in PubChem BioAssay.
